The panel holds about 83,000 compounds, 20% with a hit somewhere; the sample as a whole holds those more often.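 A percent growth of 40 corresponds to 60% growth inhibition; 0 means no net growth; -100 means all cells died. Active threshold: below 10.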 Unmarked numbers belong to inactive results. Active and inactive are the calls of the source.
Columns and labels:
Test in all cases: NCI-60 one-dose screen, 48 h (100 = growth as untreated, 0 = no growth, -100 = all killed)
Conditions in all cases: 10 µM
[1] = tested on: HT29 colon
[2] = tested on: SNB-75 CNS
[3] = tested on: SNB-19 CNS
[4] = tested on: U251 CNS
[5] = tested on: PC-3 prostate
[6] = tested on: SK-MEL-5 melanoma
[7] = tested on: UACC-62 melanoma
[8] = tested on: LOX IMVI melanoma
[9] = tested on: SK-MEL-28 melanoma
[10] = tested on: SK-MEL-2 melanoma
[11] = tested on: SN12C renal
[12] = tested on: UO-31 renal
[13] = tested on: TK-10 renal
[14] = tested on: ACHN renal
[15] = tested on: CAKI-1 renal
[16] = tested on: MOLT-4 leukemia
[17] = tested on: SR leukemia
[18] = tested on: CCRF-CEM leukemia
[19] = tested on: A498 renal

SMILES	growth [1]	growth [2]	growth [3]	growth [4]	growth [5]	growth [6]	growth [7]	growth [8]	growth [9]	growth [10]	growth [11]	growth [12]	growth [13]	growth [14]	growth [15]	growth [16]	growth [17]	growth [18]	growth [19]
C=C(C(=O)c1ccccc1)C(NC(C)(C)C)c1ccccc1 (stereo not given)	-26.1% (active)	53.6%	80.8%	4.4% (active)	5.45% (active)	-25.6% (active)	0.104% (active)	-82.2% (active)	9.1% (active)	-13.9% (active)	2.42% (active)	-51.7% (active)	9.63% (active)	-59.4% (active)	6.9% (active)	4.36% (active)	-17.7% (active)	–	–
COc1ccc(OC)c(NC(=O)c2sc3nc4c(cc3c2N)C(=O)CCC4)c1	106%	87.2%	82.2%	94.5%	80.4%	66%	75.3%	90.8%	83.7%	94.1%	95.5%	84.7%	98%	106%	86.3%	93.1%	73.7%	84.4%	–
O=c1[nH]c(-c2ccc(Cl)cc2)nc2sc3c(c12)CCCC3	106%	57.9%	76.6%	54.3%	93.2%	75.9%	55.8%	48.9%	107%	102%	52.5%	78.8%	–	53.3%	13.4%	49.4%	0.705% (active)	12.3%	86.6%
Cc1ccc(-c2n[nH]c(=O)c3noc(-c4ccc(C)cc4)c23)cc1	6.9% (active)	-15% (active)	56%	27.7%	28%	15.9%	28.6%	44%	52%	9.04% (active)	47%	20.3%	–	33.9%	16.9%	44.2%	10.2%	17.5%	13.8%
O=C1NC(=O)N(Cc2ccccc2)CC1Br (stereo not given)	77.3%	91.4%	90.6%	59.6%	73.1%	77.5%	72.8%	25.8%	97.7%	70.4%	56.3%	77.6%	86.3%	70.5%	–	57.7%	19.7%	13%	129%
CSc1nn(-c2ccccc2)c2ncnc(Oc3ccc(C)cc3)c12	99.3%	75.1%	102%	91.2%	82.5%	94.5%	99.6%	95%	99.5%	75.3%	88.8%	84.4%	94.2%	76%	84.8%	94.9%	91.8%	90.5%	–
CN(CCc1ccccn1)c1ccccc1	102%	92%	102%	96.4%	101%	103%	98%	102%	101%	101%	104%	97.9%	104%	102%	–	59.9%	87.5%	-0.411% (active)	109%
CN(C)c1ccc(-c2cc(-c3cccc(NS(C)(=O)=O)c3)nc(N)c2C#N)cc1	8.8% (active)	-2.46% (active)	43.3%	20.3%	10.4%	4.17% (active)	47.4%	23.7%	69%	57.2%	37.9%	11.2%	42.1%	26.1%	–	24.3%	9.27% (active)	15.9%	–
COc1ccccc1/C=C/C(=O)c1ccccc1	54.2%	87.8%	99.4%	58.4%	54.5%	82.1%	67.3%	59.8%	97.5%	84%	91.6%	60.1%	104%	84.2%	–	46%	10.5%	29%	108%

From PubChem BioAssay (NCI)
